Laboratory results as given in PubChem BioAssay AID1159580 (chemical genetic matrix, 2015).
Among all 5,500 compounds or so, about 2,000 (36%) were called active. Inconclusive results (about 18%) are left out. Cut-off read from the data, not from the text of the source: active = normalized growth mostly below about 0.91 (no sharp cut-off); inconclusive = no clear call, values can overlap the other calls; inactive = mostly above about 0.92. This is one part of the list.

Test: chemical genetic growth profiling, strain panel (AID 1159580);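 note: tested at 20 µM; growth read once vehicle control cultures reached saturation at 30 °C; 1 = growth at the plate median or of vehicle wells; lower values mean less growth of the strain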
Conditions: growth OD

Measured: normalized growth

CC(C)Nc1nc(Cl)nc(NC(C)C)n1
inactive: S. cerevisiae deletion strains, locus YJR075W, strain HOC1, stronger effect = lower value 1.01 | S. cerevisiae deletion strains, locus YKL009W, strain mrt4, stronger effect = lower value 1.01 | S. cerevisiae deletion strains, locus YKL068W, stronger effect = lower value 1.01 | S. cerevisiae deletion strains, locus YKL085W, strain MDH1 (second series), stronger effect = lower value 1 | S. cerevisiae deletion strains, locus YKL085W, strain MDH1, stronger effect = lower value 1 | S. cerevisiae deletion strains, locus YKL160W, strain elf1, stronger effect = lower value 1 | S. cerevisiae deletion strains, locus YKL190W, strain CNB1, stronger effect = lower value 1.01 | S. cerevisiae deletion strains, locus YKR001C, strain vps1, stronger effect = lower value 1.01 | S. cerevisiae deletion strains, locus YKR026C, strain gcn3, stronger effect = lower value 0.994 | S. cerevisiae deletion strains, locus YKR091W, strain srl3, stronger effect = lower value 0.998 | S. cerevisiae deletion strains, locus YLL001W, strain dnm1, stronger effect = lower value 1.01 | S. cerevisiae deletion strains, locus YLL026W, stronger effect = lower value 0.991 | S. cerevisiae deletion strains, locus YLL041C, strain sdh2, stronger effect = lower value 1 | S. cerevisiae deletion strains, locus YLR027C, strain aat2, stronger effect = lower value 0.995 | S. cerevisiae deletion strains, locus YLR039C, strain RIC1, stronger effect = lower value 0.995 | S. cerevisiae deletion strains, locus YLR058C, strain SHM2, stronger effect = lower value 1.01 | S. cerevisiae deletion strains, locus YLR102C, strain apc9, stronger effect = lower value 1.02 | S. cerevisiae deletion strains, locus YLR113W, strain HOG1, stronger effect = lower value 1 | S. cerevisiae deletion strains, locus YLR221C, strain rsa3, stronger effect = lower value 0.994 | S. cerevisiae deletion strains, locus YLR258W, strain gsy2, stronger effect = lower value 1 | S. cerevisiae deletion strains, locus YLR262C, strain YPT6 (second series), stronger effect = lower value 0.935 | S. cerevisiae deletion strains, locus YLR262C, strain YPT6, stronger effect = lower value 0.984 | S. cerevisiae deletion strains, locus YLR268W, strain sec22, stronger effect = lower value 0.992 | S. cerevisiae deletion strains, locus YLR320W, strain mms22, stronger effect = lower value 0.995 | S. cerevisiae deletion strains, locus YLR330W, strain CHS5, stronger effect = lower value 1.01 | S. cerevisiae deletion strains, locus YLR342W, strain FKS1 (second series), stronger effect = lower value 1.01 | S. cerevisiae deletion strains, locus YLR342W, strain FKS1, stronger effect = lower value 1.01 | S. cerevisiae deletion strains, locus YLR357W, strain rsc2, stronger effect = lower value 0.95 | S. cerevisiae deletion strains, locus YLR370C, strain arc18, stronger effect = lower value 1 | S. cerevisiae deletion strains, locus YLR371W, strain rom2, stronger effect = lower value 1.01 | S. cerevisiae deletion strains, locus YLR384C, strain iki3, stronger effect = lower value 1 | S. cerevisiae deletion strains, locus YLR418C, strain cdc73, stronger effect = lower value 0.979 | S. cerevisiae deletion strains, locus YML016C, strain PPZ1, stronger effect = lower value 1.01 | S. cerevisiae deletion strains, locus YML032C, strain rad52, stronger effect = lower value 1.01 | S. cerevisiae deletion strains, locus YML120C, strain ndi1, stronger effect = lower value 0.998 | S. cerevisiae deletion strains, locus YML124C, strain tub3, stronger effect = lower value 1.01 | S. cerevisiae deletion strains, locus YMR058W, strain fet3, stronger effect = lower value 1.01 | S. cerevisiae deletion strains, locus YMR078C, strain ctf18, stronger effect = lower value 1.02 | S. cerevisiae deletion strains, locus YMR125W, strain sto1, stronger effect = lower value 0.997 | S. cerevisiae deletion strains, locus YMR129W, stronger effect = lower value 0.994 | S. cerevisiae deletion strains, locus YMR205C, strain PFK2, stronger effect = lower value 0.985 | S. cerevisiae deletion strains, locus YMR223W, strain ubp8, stronger effect = lower value 1.01 | S. cerevisiae deletion strains, locus YMR231W, strain pep5, stronger effect = lower value 0.999 | S. cerevisiae deletion strains, locus YMR263W, strain SAP30, stronger effect = lower value 1.02 | S. cerevisiae deletion strains, locus YMR307W, strain GAS1, stronger effect = lower value 1.02 | S. cerevisiae deletion strains, locus YNL067W, strain RPL9B, stronger effect = lower value 0.999 | S. cerevisiae deletion strains, locus YNL071W, strain lat1, stronger effect = lower value 1 | S. cerevisiae deletion strains, locus YNL128W, strain TEP1, stronger effect = lower value 1 | S. cerevisiae deletion strains, locus YNL153C, strain GIM3, stronger effect = lower value 0.989 | S. cerevisiae deletion strains, locus YNL183C, strain NPR1, stronger effect = lower value 0.935 | S. cerevisiae deletion strains, locus YNL209W, strain ssb2, stronger effect = lower value 0.999 | S. cerevisiae deletion strains, locus YNL233W, strain BNI4, stronger effect = lower value 1.02 | S. cerevisiae deletion strains, locus YNL248C, strain rpa49, stronger effect = lower value 0.982 | S. cerevisiae deletion strains, locus YNL250W, strain rad50, stronger effect = lower value 1.01 | S. cerevisiae deletion strains, locus YNL271C, strain bni1, stronger effect = lower value 1.01 | S. cerevisiae deletion strains, locus YNL298W, strain CLA4, stronger effect = lower value 1.02 | S. cerevisiae deletion strains, locus YNL307C, strain MCK1, stronger effect = lower value 1.02 | S. cerevisiae deletion strains, locus YNL322C, strain KRE1 (second series), stronger effect = lower value 0.992 | S. cerevisiae deletion strains, locus YNL322C, strain KRE1, stronger effect = lower value 1.01 | S. cerevisiae deletion strains, locus YNR049C, strain mso1, stronger effect = lower value 1 | S. cerevisiae deletion strains, locus YNR052C, strain pop2, stronger effect = lower value 1.01 | S. cerevisiae deletion strains, locus YOL006C, strain TOP1, stronger effect = lower value 1.03 | S. cerevisiae deletion strains, locus YOL012C, strain htz1 0.789 | S. cerevisiae deletion strains, locus YOL147C, strain pex11, stronger effect = lower value 1.01 | S. cerevisiae deletion strains, locus YOR001W, strain rrp6, stronger effect = lower value 0.999 | S. cerevisiae deletion strains, locus YOR061W, strain CKA2, stronger effect = lower value 0.998 | S. cerevisiae deletion strains, locus YOR069W, strain VPS5, stronger effect = lower value 1.01 | S. cerevisiae deletion strains, locus YOR070C, strain gyp1, stronger effect = lower value 1.01 | S. cerevisiae deletion strains, locus YOR080W, strain dia2, stronger effect = lower value 0.994 | S. cerevisiae deletion strains, locus YOR083W, strain WHI5, stronger effect = lower value 1 | S. cerevisiae deletion strains, locus YOR106W, strain vam3, stronger effect = lower value 1.01 | S. cerevisiae deletion strains, locus YOR136W, strain idh2, stronger effect = lower value 1.01 | S. cerevisiae deletion strains, locus YOR144C, strain elg1, stronger effect = lower value 1 | S. cerevisiae deletion strains, locus YOR184W, strain ser1, stronger effect = lower value 1.02 | S. cerevisiae deletion strains, locus YOR231W, strain MKK1, stronger effect = lower value 0.978 | S. cerevisiae deletion strains, locus YOR265W, strain rbl2, stronger effect = lower value 1 | S. cerevisiae deletion strains, locus YOR270C, strain vph1, stronger effect = lower value 1.01 | S. cerevisiae deletion strains, locus YOR290C, strain snf2, stronger effect = lower value 1.02 | S. cerevisiae deletion strains, locus YOR316C, strain cot1, stronger effect = lower value 1.01 | S. cerevisiae deletion strains, locus YPL051W, strain arl3, stronger effect = lower value 0.997 | S. cerevisiae deletion strains, locus YPL055C, strain LGE1, stronger effect = lower value 0.983 | S. cerevisiae deletion strains, locus YPL078C, strain atp4, stronger effect = lower value 0.999 | S. cerevisiae deletion strains, locus YPL106C, strain sse1, stronger effect = lower value 1 | S. cerevisiae deletion strains, locus YPL240C, strain hsp82, stronger effect = lower value 1.01 | S. cerevisiae deletion strains, locus YPL241C, strain CIN2, stronger effect = lower value 1 | S. cerevisiae deletion strains, locus YPL256C, strain CLN2, stronger effect = lower value 0.966 | S. cerevisiae deletion strains, locus YPR119W, strain clb2, stronger effect = lower value 1.01 | S. cerevisiae deletion strains, locus YPR141C, strain kar3, stronger effect = lower value 1.02 | S. cerevisiae deletion strains, locus YPR163C, strain tif3, stronger effect = lower value 1 | S. cerevisiae deletion strains, locus YPR167C, strain met16, stronger effect = lower value 1.01 | S. cerevisiae deletion strains, strain wtn01, stronger effect = lower value 1.01 | S. cerevisiae strains, strain wild type, stronger effect = lower value 1
